The values below come from PMC5540273 (PLoS ONE, 2017).

Test systems include MYO3A; MYO3B; NDR2; NEK10; NEK11; NEK1; NEK2; NEK3; NEK4; NEK5; NEK6; NEK7; NEK9; NLK; PAK1; PAK2.
Common to all, as to details: concentration: 1 μM, replicates: in singlicate; n = 1
A further experiment relates to T1, NDR1.
T1 construct: gene STK38

Another experiment has as its system T2, NIK.
T2 construct: gene MAP3K14

In the next experiment the test system is T3, NIM1.
T3 construct: gene MGC42105

A further experiment relates to T4, OSR1.
T4 construct: gene OXSR1
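Further: KINOMEscan kinase panel screen.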

For `Cc1ccc(NC(=O)Nc2ccccc2)cc1-c1ccc(C(=O)Nc2ccncc2)cc1` [GSK1398471], the “%Inh” value is 0% in the experiment on MYO3A; 0% in the experiment on MYO3B; 24% in the experiment on NDR1; 0% in the experiment on NDR2; 10% in the experiment with NEK10; 0% in the experiment on NEK11. Further, the “%Inh” value with NEK1 was determined as 15%; in the experiment with NEK2 it was 0%; in the experiment on NEK3, 0%; with NEK4 it was 0%; in the experiment with NEK5, 4%; with NEK6, 0%. Also, the “%Inh” value in the experiment with NEK7 amounted to 0%; in the experiment on NEK9, 23%; with NIK it was 0%; in the experiment on NIM1, 0%; with NLK, 51%; in the experiment on OSR1, 14%. Also, the figures for the “%Inh” value in the experiment on PAK1 and in the experiment with PAK2 were 20% and 13%, respectively.

As for `COc1ccc(Nc2nccc(N3CCC(NC(=O)C(C)c4ccc(Cl)cc4)CC3)n2)cc1` (stereo not shown) [GSK1379812], the “%Inh” value in the experiment on MYO3A is 24%; in the experiment with MYO3B it was 0%; in the experiment with NDR1, 39%; in the experiment with NDR2, 0%; in the experiment on NEK10, 43%; in the experiment with NEK11, 0%. Besides, the “%Inh” value worked out at 0% with NEK1; 4% in the experiment on NEK2; 53% with NEK3; 0% in the experiment with NEK4; 54% in the experiment with NEK5; 55% in the experiment with NEK6. The “%Inh” value in the experiment on NEK7 is 0%; in the experiment on NEK9 it was 10%; with NIK, 0%; in the experiment with NIM1, 11%; with NLK, 35%; with OSR1, 0%. Also, the “%Inh” value was determined as 21% in the experiment on PAK1 and 15% in the experiment on PAK2.

As to `Cc1ccccc1Cn1ccn2c(=O)cc(N3CCOCC3)nc12` [GSK2269905], the “%Inh” value with MYO3A amounted to 7%; in the experiment on MYO3B, 0%; with NDR1, 12%; in the experiment with NDR2, 0%; with NEK10, 2%; in the experiment on NEK11, 0%. For the same compound, the “%Inh” value with NEK1 was determined as 0%; in the experiment on NEK2 it was 13%; in the experiment with NEK3, 11%; with NEK4, 16%; in the experiment with NEK5, 4%; in the experiment with NEK6, 0%. Moreover, the “%Inh” value amounted to 0% in the experiment with NEK7; 0% with NEK9; 0% with NIK; 19% with NIM1; 9% with NLK; 6% with OSR1. Further, the figures for the “%Inh” value in the experiment on PAK1 and in the experiment with PAK2 were 12% and 13%, respectively.

Take `O=C(Nc1n[nH]c2nc(-c3cccs3)c(Br)cc12)C1CCCC1` [SB-743341]: the “%Inh” value in the experiment on MYO3A amounted to 17%; in the experiment with MYO3B, 42%; in the experiment on NDR1 it was 15%; in the experiment on NDR2, 15%; in the experiment on NEK10, 12%; in the experiment with NEK11, 0%. The “%Inh” value with NEK1 came out at 0%; in the experiment with NEK2, 0%; with NEK3, 5%; with NEK4, 0%; in the experiment on NEK5 it was 14%; with NEK6 it was 16%. The “%Inh” value with NEK7 stood at 14%; with NEK9, 15%; with NIK, 0%; in the experiment with NIM1, 15%; in the experiment on NLK, 2%; in the experiment on OSR1 it was 8%. The “%Inh” value with PAK1 came to 0%; with PAK2, 13%.

Consider `Cc1ccc(NC(=O)Nc2ccc(Cl)c(C(F)(F)F)c2)cc1-c1ccc(C(=O)Nc2ccncc2)cc1` [GSK1398470], for which the “%Inh” value turned out to be 60% in the experiment on MYO3A; 0% with MYO3B; 23% in the experiment on NDR1; 0% in the experiment with NDR2; 2% in the experiment on NEK10; 0% with NEK11. The “%Inh” value in the experiment on NEK1 stood at 0%; in the experiment on NEK2, 23%; in the experiment on NEK3, 2%; with NEK4 it was 17%; in the experiment on NEK5, 11%; in the experiment with NEK6, 12%. For the same compound, the “%Inh” value with NEK7 came to 2%; in the experiment with NEK9, 20%; with NIK it was 0%; with NIM1, 0%; in the experiment with NLK, 21%; in the experiment on OSR1 it was 35%. Also, the “%Inh” value with PAK1 and with PAK2 was 19% each time.
